# Data: PubChem BioAssay AID1495 (Sanford-Burnham Center for Chemical Genomics, 2009)
# Potency and affinity values are given separately. Activity calls are given as the source filed them.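 The calls were made as follows: active = calorimetric dissociation constant under 10 µM against either the substrate-binding domain or full-length DnaK; inactive = the rest.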
# Molecular target: Chaperone protein DnaK (Escherichia coli) (UniProt C3TRK2)
# Experiment: DnaK beta-domain binding affinity, SAR follow-up, orthogonal assay for DnaK modulator project, biophysical, isothermal titration calorimetry, full-length DnaK (AID 1495)
# Settings: purified DnaK
row,SMILES,outcome
1,Cc1ccc(CNC(=O)c2ccc([N+](=O)[O-])o2)cc1,inactive
2,O=C(NCc1ccccc1F)c1cccs1,inactive
3,O=C(Nc1ncc2ccccc2n1)c1cccs1,active
4,Cc1ccc(C(=O)NCc2ccc(F)cc2)o1,inactive
5,Cc1ccc(C(=O)NCc2ccc(Cl)cc2)o1,inactive
